# Test results as given in the supplement of paper PMC11732987, “Enantioselective OTUD7B fragment discovery through chemoproteomics screening and high-throughput optimisation” (Communications Chemistry, 2025).
# Values without a mark were called inactive.
# Experiments:
# Test in all cases: log2 ratio of Biotin-Ahx-Ub-VS probe labelling (fragment/DMSO); higher = less target engagement (more negative = stronger competition), active = hit call of the paper (q ≤ 0.05, log2 ratio ≤ -1)
# Settings in all cases: compound concentration: 200 uM; treatment time: 3 h
# USP9X = USP9X (UniProt Q93008)
# Summary of the method: (§1)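 HEK293T lysate in Tris/CHAPS/IGEPAL buffer with protease inhibitors (495 µg per sample) was given fragment at 200 µM or vehicle for 3 h, in triplicate. It then received Biotin-Ahx-Ub-VS at 0.5 µM final for 1 h. Labelled DUBs were NeutrAvidin-enriched, digested with LysC and trypsin, and run by diaPASEF LC-MS/MS. Values are average log2 fragment/vehicle ratios by unpaired t-test on global-median-normalised Spectronaut quantities of proteins with ≥2 unique peptides.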
# UniProt O00487 = target: UniProt O00487
# Summary of the method: as §1
# UniProt O00507 = target: UniProt O00507
# Summary of the method: as §1
# UniProt P51784 = target: UniProt P51784
# Summary of the method: as §1
# UniProt Q5T2D3 = target: T1, UniProt Q5T2D3
# T1 sequence (whole entry): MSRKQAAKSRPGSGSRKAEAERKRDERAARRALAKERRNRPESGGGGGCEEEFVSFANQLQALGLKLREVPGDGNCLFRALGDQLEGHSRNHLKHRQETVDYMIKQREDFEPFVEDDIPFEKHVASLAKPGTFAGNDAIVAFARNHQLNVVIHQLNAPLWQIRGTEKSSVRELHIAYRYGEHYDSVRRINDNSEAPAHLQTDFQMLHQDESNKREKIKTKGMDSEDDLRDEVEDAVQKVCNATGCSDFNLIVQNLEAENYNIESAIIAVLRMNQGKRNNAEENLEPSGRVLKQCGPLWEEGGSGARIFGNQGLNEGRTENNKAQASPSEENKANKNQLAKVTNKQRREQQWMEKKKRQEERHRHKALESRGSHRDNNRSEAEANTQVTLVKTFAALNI
# Summary of the method: as §1
# UniProt Q8TE49 = target: T2, UniProt Q8TE49
# T2 sequence (whole entry): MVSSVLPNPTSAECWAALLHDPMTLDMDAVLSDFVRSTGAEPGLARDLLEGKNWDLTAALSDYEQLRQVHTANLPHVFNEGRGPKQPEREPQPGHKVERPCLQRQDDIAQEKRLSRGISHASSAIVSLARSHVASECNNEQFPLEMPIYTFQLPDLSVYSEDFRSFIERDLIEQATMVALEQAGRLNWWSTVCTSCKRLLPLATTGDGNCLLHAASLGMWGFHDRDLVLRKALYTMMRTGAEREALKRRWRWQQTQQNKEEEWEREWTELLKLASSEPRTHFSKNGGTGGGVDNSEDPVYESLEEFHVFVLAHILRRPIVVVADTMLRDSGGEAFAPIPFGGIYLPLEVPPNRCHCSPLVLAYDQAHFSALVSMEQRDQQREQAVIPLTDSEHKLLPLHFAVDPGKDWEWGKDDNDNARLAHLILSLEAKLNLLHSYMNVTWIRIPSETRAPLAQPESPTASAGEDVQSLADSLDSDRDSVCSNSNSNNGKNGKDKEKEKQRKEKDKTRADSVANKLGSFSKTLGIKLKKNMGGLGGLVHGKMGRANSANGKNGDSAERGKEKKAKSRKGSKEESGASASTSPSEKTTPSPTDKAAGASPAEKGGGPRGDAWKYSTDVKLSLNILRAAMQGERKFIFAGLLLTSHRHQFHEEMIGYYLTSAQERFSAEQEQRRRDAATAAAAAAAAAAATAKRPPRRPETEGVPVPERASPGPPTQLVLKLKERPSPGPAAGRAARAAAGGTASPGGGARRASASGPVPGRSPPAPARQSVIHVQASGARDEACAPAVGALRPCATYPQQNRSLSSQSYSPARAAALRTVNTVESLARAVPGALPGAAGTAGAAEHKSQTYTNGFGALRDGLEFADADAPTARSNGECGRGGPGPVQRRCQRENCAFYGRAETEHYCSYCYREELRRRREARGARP
# Summary of the method: as §1
# UniProt Q9P2H5 = target: T3, UniProt Q9P2H5
# T3 sequence (whole entry): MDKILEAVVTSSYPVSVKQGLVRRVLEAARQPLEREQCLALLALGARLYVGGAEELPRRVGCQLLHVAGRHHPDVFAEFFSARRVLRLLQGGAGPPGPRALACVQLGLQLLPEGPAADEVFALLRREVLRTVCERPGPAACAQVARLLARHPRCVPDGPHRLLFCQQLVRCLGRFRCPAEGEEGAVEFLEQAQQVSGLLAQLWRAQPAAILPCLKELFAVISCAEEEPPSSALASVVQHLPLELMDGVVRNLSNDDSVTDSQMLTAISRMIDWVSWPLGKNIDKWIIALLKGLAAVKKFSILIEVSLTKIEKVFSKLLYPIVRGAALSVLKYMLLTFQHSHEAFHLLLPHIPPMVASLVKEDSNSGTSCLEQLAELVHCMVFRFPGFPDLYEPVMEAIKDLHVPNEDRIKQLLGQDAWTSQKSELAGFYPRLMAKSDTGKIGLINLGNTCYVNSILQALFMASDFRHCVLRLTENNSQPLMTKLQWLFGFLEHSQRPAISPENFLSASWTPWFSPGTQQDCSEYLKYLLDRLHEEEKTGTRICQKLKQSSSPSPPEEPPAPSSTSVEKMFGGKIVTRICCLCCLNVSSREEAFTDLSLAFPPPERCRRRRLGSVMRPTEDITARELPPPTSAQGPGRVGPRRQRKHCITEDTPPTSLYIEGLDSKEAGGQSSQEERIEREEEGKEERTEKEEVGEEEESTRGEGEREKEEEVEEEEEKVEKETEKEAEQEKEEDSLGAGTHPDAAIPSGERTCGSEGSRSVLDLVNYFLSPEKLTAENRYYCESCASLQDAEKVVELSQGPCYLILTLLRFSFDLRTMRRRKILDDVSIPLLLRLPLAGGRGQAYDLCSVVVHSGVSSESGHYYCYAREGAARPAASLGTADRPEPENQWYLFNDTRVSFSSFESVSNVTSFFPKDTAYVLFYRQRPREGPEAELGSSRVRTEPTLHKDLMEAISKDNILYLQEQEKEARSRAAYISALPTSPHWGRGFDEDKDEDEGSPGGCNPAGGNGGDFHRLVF
# Summary of the method: as §1
# UniProt Q9UGI0 = target: T4, UniProt Q9UGI0
# T4 sequence (whole entry): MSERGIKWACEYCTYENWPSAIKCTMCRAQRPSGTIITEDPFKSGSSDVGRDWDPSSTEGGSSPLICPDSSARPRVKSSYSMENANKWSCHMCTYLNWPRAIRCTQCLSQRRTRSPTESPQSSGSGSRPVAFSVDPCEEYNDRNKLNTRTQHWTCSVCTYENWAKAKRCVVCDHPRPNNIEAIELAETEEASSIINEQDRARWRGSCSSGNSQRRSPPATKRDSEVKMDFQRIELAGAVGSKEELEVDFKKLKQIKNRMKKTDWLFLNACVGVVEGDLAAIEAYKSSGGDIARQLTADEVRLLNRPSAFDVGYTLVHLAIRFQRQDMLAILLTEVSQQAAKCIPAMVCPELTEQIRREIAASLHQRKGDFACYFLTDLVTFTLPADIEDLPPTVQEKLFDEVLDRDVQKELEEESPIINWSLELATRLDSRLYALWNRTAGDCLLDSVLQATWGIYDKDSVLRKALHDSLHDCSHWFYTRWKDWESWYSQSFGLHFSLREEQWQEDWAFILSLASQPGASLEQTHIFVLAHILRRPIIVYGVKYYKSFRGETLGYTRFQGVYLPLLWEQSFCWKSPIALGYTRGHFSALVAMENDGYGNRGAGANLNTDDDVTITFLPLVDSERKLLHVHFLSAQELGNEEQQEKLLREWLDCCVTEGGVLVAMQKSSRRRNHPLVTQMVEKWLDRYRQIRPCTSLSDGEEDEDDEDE
# Summary of the method: as §1
# YOD1 = target: T5, YOD1 (UniProt Q5VVQ6)
# T5 sequence (whole entry): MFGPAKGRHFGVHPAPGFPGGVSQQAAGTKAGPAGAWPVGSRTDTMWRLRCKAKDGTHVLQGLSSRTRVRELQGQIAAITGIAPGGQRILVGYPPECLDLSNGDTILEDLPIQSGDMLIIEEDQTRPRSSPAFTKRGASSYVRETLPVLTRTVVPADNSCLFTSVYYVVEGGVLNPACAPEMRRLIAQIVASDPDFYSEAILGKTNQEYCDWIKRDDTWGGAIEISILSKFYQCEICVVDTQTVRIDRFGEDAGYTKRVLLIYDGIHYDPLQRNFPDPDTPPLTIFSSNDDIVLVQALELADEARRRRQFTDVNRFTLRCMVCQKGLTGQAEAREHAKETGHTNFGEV
# Summary of the method: as §1
# Sequence of UniProt O00487 (O00487 whole entry): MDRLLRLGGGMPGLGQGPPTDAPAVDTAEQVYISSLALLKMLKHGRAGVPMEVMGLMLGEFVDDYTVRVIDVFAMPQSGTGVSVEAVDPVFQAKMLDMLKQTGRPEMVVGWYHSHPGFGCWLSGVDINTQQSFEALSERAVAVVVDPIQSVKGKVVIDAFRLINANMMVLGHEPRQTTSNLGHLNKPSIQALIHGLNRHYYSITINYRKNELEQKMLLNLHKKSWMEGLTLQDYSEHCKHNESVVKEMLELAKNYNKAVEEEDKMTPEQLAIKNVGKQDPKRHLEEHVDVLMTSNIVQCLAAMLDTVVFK
# Sequence of USP9X (Q93008 whole entry, the tested form may be a part): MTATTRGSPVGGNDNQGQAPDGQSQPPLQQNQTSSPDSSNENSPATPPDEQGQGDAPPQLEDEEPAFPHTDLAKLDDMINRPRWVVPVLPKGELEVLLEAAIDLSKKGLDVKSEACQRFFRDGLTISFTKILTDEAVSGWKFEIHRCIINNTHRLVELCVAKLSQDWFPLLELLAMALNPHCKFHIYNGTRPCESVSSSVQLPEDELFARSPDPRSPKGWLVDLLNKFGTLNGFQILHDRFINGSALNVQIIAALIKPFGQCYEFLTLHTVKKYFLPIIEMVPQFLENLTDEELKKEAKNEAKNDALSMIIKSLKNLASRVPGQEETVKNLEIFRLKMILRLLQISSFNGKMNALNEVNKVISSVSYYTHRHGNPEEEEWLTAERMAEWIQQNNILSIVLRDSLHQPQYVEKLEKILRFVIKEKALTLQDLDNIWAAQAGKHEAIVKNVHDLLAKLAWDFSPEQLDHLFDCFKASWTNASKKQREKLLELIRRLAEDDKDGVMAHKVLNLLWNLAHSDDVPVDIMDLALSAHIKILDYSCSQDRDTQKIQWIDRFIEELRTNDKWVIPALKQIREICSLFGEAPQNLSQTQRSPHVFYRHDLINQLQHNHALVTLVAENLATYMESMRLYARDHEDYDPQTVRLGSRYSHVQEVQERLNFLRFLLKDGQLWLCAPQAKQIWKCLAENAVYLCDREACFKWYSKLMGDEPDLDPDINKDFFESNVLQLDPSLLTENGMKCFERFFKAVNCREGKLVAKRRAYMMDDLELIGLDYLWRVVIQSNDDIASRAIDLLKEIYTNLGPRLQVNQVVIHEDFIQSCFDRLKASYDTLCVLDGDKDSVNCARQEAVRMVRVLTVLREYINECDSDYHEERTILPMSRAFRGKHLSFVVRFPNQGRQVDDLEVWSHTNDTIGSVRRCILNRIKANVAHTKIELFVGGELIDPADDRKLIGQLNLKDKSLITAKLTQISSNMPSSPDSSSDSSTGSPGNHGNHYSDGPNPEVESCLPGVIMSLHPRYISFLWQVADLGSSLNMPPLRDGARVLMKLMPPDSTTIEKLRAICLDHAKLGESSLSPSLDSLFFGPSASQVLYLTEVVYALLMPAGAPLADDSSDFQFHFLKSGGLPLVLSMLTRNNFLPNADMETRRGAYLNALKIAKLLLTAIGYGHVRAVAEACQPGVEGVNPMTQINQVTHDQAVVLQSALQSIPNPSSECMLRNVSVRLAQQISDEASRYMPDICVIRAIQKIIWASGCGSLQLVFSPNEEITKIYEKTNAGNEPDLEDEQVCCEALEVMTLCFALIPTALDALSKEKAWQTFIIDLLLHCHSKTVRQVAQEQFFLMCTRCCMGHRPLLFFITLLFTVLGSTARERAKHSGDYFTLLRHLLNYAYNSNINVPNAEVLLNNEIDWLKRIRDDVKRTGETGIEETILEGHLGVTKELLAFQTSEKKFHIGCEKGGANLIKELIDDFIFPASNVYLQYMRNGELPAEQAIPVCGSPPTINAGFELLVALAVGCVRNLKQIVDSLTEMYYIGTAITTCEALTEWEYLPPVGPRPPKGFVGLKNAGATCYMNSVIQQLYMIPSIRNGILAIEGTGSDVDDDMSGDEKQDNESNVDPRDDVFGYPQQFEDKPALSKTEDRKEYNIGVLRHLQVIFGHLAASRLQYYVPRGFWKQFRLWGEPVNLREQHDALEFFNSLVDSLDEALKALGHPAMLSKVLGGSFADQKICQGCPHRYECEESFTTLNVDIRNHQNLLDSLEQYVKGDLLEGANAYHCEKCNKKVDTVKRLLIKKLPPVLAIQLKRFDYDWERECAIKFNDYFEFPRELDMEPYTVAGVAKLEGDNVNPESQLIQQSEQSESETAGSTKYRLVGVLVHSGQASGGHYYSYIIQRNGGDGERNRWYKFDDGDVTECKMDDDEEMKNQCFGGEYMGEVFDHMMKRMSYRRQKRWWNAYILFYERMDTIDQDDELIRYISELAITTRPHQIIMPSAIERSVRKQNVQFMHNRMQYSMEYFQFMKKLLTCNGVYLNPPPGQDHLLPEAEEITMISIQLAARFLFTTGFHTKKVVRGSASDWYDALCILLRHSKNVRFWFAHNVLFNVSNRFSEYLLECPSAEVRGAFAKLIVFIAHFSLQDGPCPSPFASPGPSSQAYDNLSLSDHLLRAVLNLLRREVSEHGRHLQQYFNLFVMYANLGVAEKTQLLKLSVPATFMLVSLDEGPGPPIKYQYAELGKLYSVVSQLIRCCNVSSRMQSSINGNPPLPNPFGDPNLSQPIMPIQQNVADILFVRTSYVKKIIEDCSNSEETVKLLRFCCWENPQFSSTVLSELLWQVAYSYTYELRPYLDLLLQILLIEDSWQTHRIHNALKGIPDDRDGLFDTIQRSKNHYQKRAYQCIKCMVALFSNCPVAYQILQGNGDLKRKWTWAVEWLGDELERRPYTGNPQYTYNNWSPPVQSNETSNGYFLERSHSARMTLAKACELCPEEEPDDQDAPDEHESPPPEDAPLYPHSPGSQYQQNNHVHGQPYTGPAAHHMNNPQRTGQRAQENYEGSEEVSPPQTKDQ
# Sequence of UniProt P51784 (P51784 whole entry): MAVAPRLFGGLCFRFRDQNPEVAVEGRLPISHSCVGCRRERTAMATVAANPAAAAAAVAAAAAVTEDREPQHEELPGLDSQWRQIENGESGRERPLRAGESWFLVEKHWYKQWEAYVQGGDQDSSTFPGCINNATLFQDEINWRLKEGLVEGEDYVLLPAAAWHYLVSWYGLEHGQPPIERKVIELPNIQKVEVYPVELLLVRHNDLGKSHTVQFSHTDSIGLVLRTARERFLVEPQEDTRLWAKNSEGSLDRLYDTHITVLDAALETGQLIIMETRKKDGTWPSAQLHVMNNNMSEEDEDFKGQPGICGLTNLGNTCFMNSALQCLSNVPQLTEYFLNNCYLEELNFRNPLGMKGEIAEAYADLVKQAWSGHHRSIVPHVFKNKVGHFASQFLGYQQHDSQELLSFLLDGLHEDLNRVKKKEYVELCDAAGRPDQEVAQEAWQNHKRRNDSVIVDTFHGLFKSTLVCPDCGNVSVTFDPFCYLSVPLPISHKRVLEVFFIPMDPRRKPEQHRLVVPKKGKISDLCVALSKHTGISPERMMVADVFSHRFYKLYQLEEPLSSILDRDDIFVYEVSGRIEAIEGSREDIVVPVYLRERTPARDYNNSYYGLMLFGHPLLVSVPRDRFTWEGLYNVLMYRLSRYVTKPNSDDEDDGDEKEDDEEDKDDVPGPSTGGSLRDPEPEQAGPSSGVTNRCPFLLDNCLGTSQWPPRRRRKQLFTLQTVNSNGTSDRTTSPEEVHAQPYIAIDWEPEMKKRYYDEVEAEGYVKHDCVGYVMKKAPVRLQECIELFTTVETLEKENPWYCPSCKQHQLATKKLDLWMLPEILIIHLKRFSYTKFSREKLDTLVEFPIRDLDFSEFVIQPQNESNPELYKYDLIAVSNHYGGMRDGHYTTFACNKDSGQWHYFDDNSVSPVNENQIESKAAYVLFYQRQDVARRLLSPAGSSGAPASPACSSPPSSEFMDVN
smiles,measurement,setting,value
O=C(CCl)Nc1cc(Cl)ccc1-n1cncn1,log2 ratio of Biotin-Ahx-Ub-VS probe labelling,USP9X,-1.04 (active)
same,log2 ratio of Biotin-Ahx-Ub-VS probe labelling,UniProt O00487,-0.13
same,log2 ratio of Biotin-Ahx-Ub-VS probe labelling,UniProt O00507,-1.06 (active)
same,log2 ratio of Biotin-Ahx-Ub-VS probe labelling,UniProt P51784,-0.871
same,log2 ratio of Biotin-Ahx-Ub-VS probe labelling,UniProt Q5T2D3,-0.95
same,log2 ratio of Biotin-Ahx-Ub-VS probe labelling,UniProt Q8TE49,-1.44 (active)
same,log2 ratio of Biotin-Ahx-Ub-VS probe labelling,UniProt Q9P2H5,-0.954
same,log2 ratio of Biotin-Ahx-Ub-VS probe labelling,UniProt Q9UGI0,-1.05 (active)
same,log2 ratio of Biotin-Ahx-Ub-VS probe labelling,YOD1,-1.12 (active)
